Data on 40 compounds can be found in PubChem BioAssay (Tox21).

Inconclusive results are not listed. Where a call stands in place of a potency, no number is given. Unmarked numbers belong to inactive results. The source made the active and inactive calls. The call rests on the fitted dose curve; in most records, active means well fitted activation curve with a large enough effect in the repeat runs; inconclusive means weak or mixed curves; inactive means flat fitted curve, though single readings scatter.

The nature of this assay: A CellTox Green Cytotoxicity Assay to monitor cytotoxicity in HEK293 cells - 24 hour (AID 1224875). Further: nearly all actives have a fitted effect of over 45% in size. Conditions: CellTox Green fluorescence; series mostly up to 76.8 µM. The text has this: National Center for Advancing Translational Sciences [NCATS]
NIH Chemical Genomics Center [NCGC]
U.S. Environmental Protection Agency [EPA]
National Institutes of Environmental Health Sciences [NIEHS]
National Toxicology Program [NTP]
Cell-based models are critical for drug discovery. Determining the natural cytotoxic effects resulting from test compounds is an essential research activity. A CellTox Green Cytotoxicity Assay to monitor cytotoxicity in real time of continues cell culture during 40 hours of the compound treatment was used to screen Tox21 10K library compounds in Hek293 cells. CellTox Green Cytotoxicity Assay is a nonlytic, homogeneous, biofluorescent method to measure cytotoxicity in cell culture after experimental manipulation. The assay system uses a proprietary asymmetric cyanine dye that is excluded from viable cells but preferentially stains the dead cell's DNA. […] Viable cells produce no appreciable increases in fluorescence. Therefore, the fluorescence signal produced by the binding interaction with dead cell DNA is proportional to cytotoxicity.
The mixture of Hek293 cell suspension and reagents were dispensed at 600cells/6 ul/well in 1536-well tissue culture treated black solid bottom plates using a Multidrop dispenser. After the assay plates were incubated at a 37 C/5% CO2 incubator for 5 hours, 23 nL of compounds dissolved in DMSO, positive and negative controls was transferred to the assay plate by a pintool work station. The plates were incubated at 37 C for 40 hours. The fluorescence intensity were measured at 0h, 8h, 16h, 24h, 32h and 40h time points using ViewLux plate reader during compound treatment.
As for `NC(=O)OCCCc1ccccc1`, the Potency result is “inactive”. The same measure, in the same setting: with `[P]#[In]` the entry was “inactive”; with `CCN(CCO)CCn1c(Cc2ccccc2)nc2c1c(=O)n(C)c(=O)n2C`, “inactive”. Take `COC1=CC(=O)O[C@@H](/C=C/c2ccccc2)C1`: the Potency result is “inactive”.

For `COc1ccc(C=O)cc1O`, the Potency result was “inactive”. On the same count and under the same terms, with `CCOC(=O)CCl` the entry was “inactive”. On the same count and under the same terms, with `CC(=O)CN(CC(C)=O)N=O` the entry was “inactive”. As for `Cc1ccc2c(c1)C1CN(C)CCC1N2` (stereo not given), the activity change is 0.918% [at 15.8 µM, hits give high values].

`O=C(Cl)/C=C/C(=O)Cl`: the Potency entry was “inactive”. For the compound `COc1ccc(CN2CCNCC2)c(OC)c1OC`, the Potency result was “inactive”.

Regarding `O=c1[nH]c2ccccc2n1C1CCNCC1`, the Potency entry was “inactive”. On the same count and under the same terms, with `CCSC(=O)Cl` the entry was “inactive”; with `CCCOc1nn(C(=O)NS(=O)(=O)c2ccccc2C(=O)OC)c(=O)n1C`, “inactive”; with `O=c1[nH]c2ccccc2o1`, “inactive”. Same read-out and setting: with `COc1ccc2c(C(=O)c3ccc(Cl)cc3)c(C)n(CC(=O)O)c2c1` the entry was “inactive”; with `C[C@@H](N)[C@@H](O)c1ccccc1`, “inactive”. Same read-out and setting: to `CNC(=O)Oc1cc(C)c(N(C)C)c(C)c1` belongs “inactive”.

Consider `CCCC(C)(COC(N)=O)COC(N)=O`, for which the Potency entry is “inactive”.

For the compound `CCOC(=O)c1ncn2c1CN(C)C(=O)c1c(I)cccc1-2`, the Potency entry is “inactive”. As to `CCN[C@H](C)Cc1cccc(C(F)(F)F)c1`, the Potency entry is “inactive”. The same measure, in the same setting: with `CCCC[N+](=O)[O-]` the entry was “inactive”; with `CN(C)C(=O)Oc1cc(OC(=O)N(C)C)cc(C(O)CNC(C)(C)C)c1` (stereo not given), “inactive”; with `CC(C)c1ccc(O)cc1`, “inactive”. Still for that read-out and setting: with `CCOC(=O)CC(SP(=S)(OC)OC)C(=O)OCC` (stereo not given) the entry was “inactive”; with `CN(C)CCN(C)C`, “inactive”; with `CCC1(c2ccccc2)CCC(=O)NC1=O` (stereo not given), “inactive”.

Turning to `NNC(N)=O`, the Potency entry was “inactive”. The same measure, in the same setting: to `CCCN1CCC[C@@H]2Cc3[nH]ncc3C[C@H]21` belongs “inactive”; to `CCC(=O)c1ccc(Cl)cc1`, “inactive”; to `CCN1CCCC1CNC(=O)C(O)(c1ccccc1)c1ccccc1` (stereo not given), “inactive”. In the case of `CC(=NC#N)N(C)Cc1ccc(Cl)nc1`, the Potency entry was “inactive”.

As to `O=C(Cl)c1ccccc1`, the Potency entry is “inactive”. Same read-out and setting: to `CC(C)(C)NC[C@H](O)c1ccc(O)cc1Cl` belongs “inactive”; to `Cc1ccc2cc(C)ccc2c1`, “inactive”; to `CC(C)(O)C(Cl)(Cl)Cl`, “inactive”.

On to `C[C@H]1CCCC(=O)CCC/C=C/c2cc(O)cc(O)c2C(=O)O1`, for which the Potency entry was “inactive”. The same measure, in the same setting: with `C[N+]1(C)CCCCC1` the entry was “inactive”. The same measure, in the same setting: with `N[C@@H](Cc1ccc(Oc2cc(I)c(O)c(I)c2)c(I)c1)C(=O)O` the entry was “inactive”. The same measure, in the same setting: to `CCN[C@@H](C)Cc1ccccc1` belongs “inactive”; to `CCOC(=O)C(Cl)Cc1cc(-n2nc(C)n(C(F)F)c2=O)c(F)cc1Cl` (stereo not given), “inactive”.
